Data on 40 compounds can be found in PubChem BioAssay (NCI).

About 83,000 compounds went through this panel and 20% of them were active in at least one assay; those are over-represented in the sample as a whole.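 How to read the values: 0–100, growth inhibition (40 = 60% inhibited); 0, no net growth; -100 to 0, cell death (-40 = 40% of starting cells died; -100 = all dead).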 Unmarked numbers belong to inactive results. Calls of active or inactive are those of the source. How the source made its calls: active means growth percent below 10; inactive means the rest.

The test relates to HL-60(TB) leukemia. As to the kind of experiment: NCI-60 one-dose screen, 48 h (100 = growth as untreated, 0 = no growth, -100 = all killed). The note with it: 10 µM unless noted.
`COc1cc(/C=C/C(=O)c2c(C)[n+]([O-])c3ccccc3[n+]2[O-])ccc1O`: the growth is 102%.

Regarding `CC1=C(C(=O)Nc2ccccc2)C(c2ccc3c(c2)OCCO3)NC(=O)N1` (stereo not given), the growth is 106%.

Regarding `COc1ccc2oc(=O)cc(-c3nc4ccc(N)cc4[nH]3)c2c1`, the growth was 101%.

`CCOc1ccc(Br)cc1/C=C(\C#N)c1ccc([N+](=O)[O-])cc1`: the growth is 91.6%.

Consider `CC[C@]12C=CCN3CC[C@@]4(c5ccc(OC)cc5N(C)[C@H]4[C@@](O)(C(=O)OC)[C@@H]1OC(=O)CCC(=O)O[C@H]1CC[C@H]4[C@@H]5CC[C@H]6CC(=O)CC[C@]6(C)[C@H]5CC[C@]14C)[C@@H]32`, for which the growth was -38.2% (active).

As to `C#Cc1cc(C(=O)Nc2ccc(CN3CCN(C)CC3)c(C(F)(F)F)c2)ccc1C`, the growth was 77.8%.

Take `COc1ccc(N)c(-c2cc3c(c4c2[nH]c2ccc(OC)cc24)CCCC3)c1`: the growth was 78.8%.

Turning to `CC(=O)Oc1cccc(S(=O)(=O)n2cc(C(=O)C(=O)Nc3ccncc3)c3ccccc32)c1`, the growth is 56.1%.

Regarding `O=C1/C(=C/c2ccc(Cl)cc2)CN(C(=O)CCN2CCC(=NO)CC2)C/C1=C\c1ccc(Cl)cc1`, the growth was -13% (active).

Regarding `NNC(=O)c1ccc(-n2nc(-c3ccccc3)c3ccccc32)cc1`, the growth is 93%.

With `O=C1C2CC=CCC2C(=O)N1CNc1ccc(Cl)cc1` (stereo not given), the growth was 52.9%.

For `CN(C)c1cccc2c(S(=O)(=O)N[C@H]3CC[C@H]4[C@@H]5CCc6cc(O)ccc6[C@H]5CC[C@]34C)cccc12`, the growth is -26.7% (active).

Turning to `CCCn1c(=O)c2c(nc(-c3cccc(OCCCCl)c3)n2C)n(CCC)c1=O`, the growth is 107%.

Consider `CC(C)(c1ccc(OCC(O)CNCc2ccco2)cc1)c1ccc(OCC(O)CNCc2ccco2)cc1` (stereo not given), for which the growth was 63.9%.

As to `COc1cc(-c2cc(C(=O)N3CCN(C(=O)c4ccccc4NCc4cccs4)CC3)nc3cc(-c4ccccc4)nn23)cc(OC)c1OC`, the growth was 82.7%.

Turning to `CCCCNC(=O)Oc1ccc(/C(=C(/CC)Cc2ccccc2)c2ccc(OCCCN(C)C)cc2)cc1`, the growth is 78%.

Turning to `CCOC(=O)CSc1nc2sc3c(c2c(=O)n1-c1ccccc1)CCCCC3`, the growth is 109%.

On to `CN(C)CCOC(=O)Nc1ccc(Cl)cc1`, for which the growth is 100%.

`O=C1C(=O)c2c(nc3ccc(Cl)cn23)-c2ccccc21`: the growth was -79.7% (active).

For the compound `O=C(Cn1cccc(Nc2ccccc2)c1=O)Nc1ccccc1`, the growth was 118%.

For the compound `CCCCOc1ccc(/C=N/Nc2cc(C)nc3ccc(Br)cc23)cc1`, the growth is 1.52% (active).

As for `COc1cc2c(Oc3ccc4[nH]c(C)cc4c3F)ncnc2cc1OCCCN1CCCC1`, the growth was 102%.

On to `OC(CCN1CCCCC1)(c1ccccc1)c1ccccc1`, for which the growth was 130%.

As for `C/C(=C(/c1ccc(Cl)cc1)c1ccc(OCCN2CCCCCC2)cc1)c1ccccc1`, the growth is 63.6%.

Take `C=C[C@@H]1C[C@H](O)Cc2cc(F)ccc2N1`: the growth is -2.59% (active).

On to `Cc1ccc(Nc2cc(=S)nc(N)[nH]2)cc1C`, for which the growth is 92.6%.

`O=[N+]([O-])c1ccc([I+]c2ccccc2)cc1`: the growth is 21.5%.

On to `COc1ccc(NC2=C(I)C(=O)c3ncccc3C2=O)cc1`, for which the growth was -47.5% (active).

With `Fc1cccc(Oc2ccc(Nc3ncnc4ccc(OCCCN5CCOCC5)cc34)cc2Cl)c1`, the growth was 83.6%.

On to `NS(=O)(=O)c1ccc(NCC(=O)Nc2ccc(-c3nc4ccccc4s3)cc2)cc1`, for which the growth is 33.4%.

Turning to `COc1cc(C(=O)c2cnc(-c3ccc4cc[nH]c4c3)[nH]2)cc(OC)c1OC`, the growth was -1.01% (active).

On to `COc1ccc2c(c1)CCc1[nH]nc(-c3cc(OC)c(OC)c(OC)c3)c1-2`, for which the growth is -20.4% (active).

With `CNC1=C([N+](=O)[O-])C(c2ccc(OC)cc2)C(C#N)=C(c2cccs2)O1` (stereo not given), the growth is 99.5%.

For the compound `O=C1OCC2=C1C(c1ccccc1)c1cc3c(cc1N2CCO)OCCO3` (stereo not given), the growth is -14.1% (active).

Consider `O=c1n(C2OC(CO)C(O)C2O)ccc2nccn12` (stereo not given), for which the growth is 101%.

Regarding `COc1cc(OC)cc(N2C(=O)N(Cc3ccc(C(C)(C)C)cc3)c3ccccc3S2(=O)=O)c1`, the growth is 67.9%.

Regarding `Cc1ccc(S(=O)(=O)NC(=O)NCCSSCCNC(=O)NS(=O)(=O)c2ccc(C)cc2)cc1`, the growth was 102%.

Take `CC(C)Nc1ccc(Nc2ccc(NC(C)C)cc2)cc1`: the growth was 22.1%.

Take `CCOC(=O)c1nn(-c2ccc(S(N)(=O)=O)cc2)c2nc(C)cc(=O)n12`: the growth is 101%.

For the compound `CN(C)C(=O)Oc1cccc([N+](C)(C)C)c1`, the growth is 91%.
